DT40 TDP1 no CPT = qHTS for Inhibitors of human tyrosyl-DNA phosphodiesterase 1 (TDP1): qHTS in cells in absence of CPT; DT40 Tdp1-/- hTDP1 cells, no CPT, ATP luminescence, 48 h; Potency, µM (top dose mostly 46.2 µM), inactives show at the top dose activity change, negative = growth inhibition, usual class: inhibitors; hit rate 15% among 420,000; AID 686978, 2013; also: potency is read from the fitted curve at half-maximal effect; % is scaled to controls: 0 for no effect and ±100 for the full control effect; nearly all actives have a fitted effect of over 55% in size
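Compound effects on proliferation are scored in DT40 Tdp1-/-;hTDP1 cells in the absence of CPT. ATP levels (CellTiter-Glo luminescence) are recorded after a ≥48 hr, 37 °C incubation.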
TDP1 inh = blocks human tyrosyl-DNA phosphodiesterase 1; Q9NUW8; recombinant TDP1, AlphaScreen DNA substrate cleavage; Potency, µM (series often up to 130 µM), without a hit: top-dose activity change, negative = inhibition, hits mostly inhibitors; hit rate 0.28% among 350,000; also: potency is read from the fitted curve at half-maximal effect; % is scaled to controls: 0 for no effect and ±100 for the full control effect; nearly all actives have a fitted effect of over 40% in size
Target sequence (Q9NUW8 whole entry, looked up): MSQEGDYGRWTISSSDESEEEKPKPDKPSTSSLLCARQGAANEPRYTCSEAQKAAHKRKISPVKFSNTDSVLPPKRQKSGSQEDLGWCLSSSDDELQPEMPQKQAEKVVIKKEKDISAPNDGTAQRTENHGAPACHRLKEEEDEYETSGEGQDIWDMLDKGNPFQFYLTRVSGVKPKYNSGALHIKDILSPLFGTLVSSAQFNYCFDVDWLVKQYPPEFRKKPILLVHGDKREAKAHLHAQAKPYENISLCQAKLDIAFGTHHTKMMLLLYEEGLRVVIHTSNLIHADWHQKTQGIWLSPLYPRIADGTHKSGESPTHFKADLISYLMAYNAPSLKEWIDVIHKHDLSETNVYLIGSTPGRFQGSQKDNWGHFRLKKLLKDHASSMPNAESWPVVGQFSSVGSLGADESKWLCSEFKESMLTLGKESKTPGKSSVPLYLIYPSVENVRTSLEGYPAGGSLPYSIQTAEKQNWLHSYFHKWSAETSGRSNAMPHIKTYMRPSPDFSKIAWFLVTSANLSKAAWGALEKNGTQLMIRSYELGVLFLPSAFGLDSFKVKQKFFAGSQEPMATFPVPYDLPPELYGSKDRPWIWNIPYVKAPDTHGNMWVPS
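Here, a 5' biotin and 3' phosphotyrosine-FITC DNA oligonucleotide reports Tdp1 activity: intact substrate bridges AlphaScreen beads, while cleavage leaves a 3' phosphate and drops signal. All incubations at room temperature.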
HepG2 tox = HepG2 cytotoxicity, counter-screen for TGF-b inhibitors; HepG2 CAGA-GFP viability, ATP luminescence, 18 h; Potency, µM (doses to about 46.1 µM), for the others: at the top dose activity change, negative = cytotoxicity, actives largely listed as cytotoxic; hit rate 0.76% among 410,000; AID 588856; also: potency is read from the fitted curve at half-maximal effect
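HepG2 CAGA-GFP cells (1000/well, DMEM with 1% FBS) received compound, then TGF-beta at 500 pg/mL final, and were incubated 18 hours at 37 degrees C. Viability was read by CellTiter-Glo luminescence. Media-only wells were set as complete cell-killing and DMSO as no toxicity.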
TGFb inhibitor = TGF-b pathway inhibition | HepG2 CAGA-GFP TGF-b/SMAD3 reporter, GFP fluorescence, 18 h; TGF-beta stimulated, 500 pg/mL final | Potency, µM (doses to about 46.1 µM), inactives show at the top dose activity, negative = inhibition, most hits filed as inhibitors | hit rate 1.2% among 410,000; also: potency is read from the fitted curve at half-maximal effect; % is scaled to controls: 0 for no effect and ±100 for the full control effect; nearly all actives have a fitted effect of over 65% in size
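Inhibition was scored as loss of TGF-beta-induced (500 pg/mL final, 18 hours, 37 degrees C) GFP in HEPG2 cells carrying a CAGA-GFP reporter, in DMEM with 1% FBS. Well GFP was summed per cell; Activity was normalised to unstimulated and stimulated DMSO wells, then concentration-response fitting.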
IL1B secr inh = inhibitors of inflammasome signaling (IL-1 beta secretion); THP-1 LPS/ATP IL-1B secretion, AlphaLISA, 16 h; active compounds read low; activity change, % at 57.5 µM; hit rate 4.7% among 360,000; AID 743279; in the data active = activity change below about -50%; inconclusive = mostly about -30% to -49%; also: % is scaled to controls: 0 for no effect and ±100 for the full control effect
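Secreted IL-1B measured by AlphaLISA bead assay after 16 h compound exposure of THP-1 cells; compounds (final up to 57.5 uM) added 1 h before LPS (250 ng/mL) and ATP (1.25 mM) stimulation; lower signal means less secretion.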
TDP1 cell CPT = growth inhibition of DT40 Tdp1-/-;hTDP1 cells with camptothecin (screen for TDP1 inhibitors) | hit rate 12% among 420,000 | chicken DT40 Tdp1-/-;hTDP1 cells + 20 nM CPT, ATP luminescence, 48 h | Potency, µM (top dose mostly 46.2 µM), without a hit: top-dose activity change, negative = growth inhibition, actives largely listed as inhibitors; also: potency is read from the fitted curve at half-maximal effect; % is scaled to controls: 0 for no effect and ±100 for the full control effect; nearly all actives have a fitted effect of over 55% in size
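Chicken DT40 Tdp1-/- cells stably complemented with human TDP1 were seeded at 400 cells/well in medium containing 20 nM camptothecin, exposed to pin-transferred compounds, and grown at 37 °C for at least 48 hr. Viability was read as ATP luminescence.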
Numbers without * were called inactive; ? = inconclusive; nt = no result shown. Sampled rows, rich in hits. Any-hit rate of the full collection: about 19%. Unless noted, calls follow the shape of the dose curve; as a rule, active = well fitted curve in the direction sought with a large enough effect; inconclusive = small, poorly fitted or top-dose-only effect, or another doubt; inactive = no such curve, though single readings can be large; an effect the other way counts as inactive or inconclusive.

SMILES	DT40 TDP1 no CPT	TDP1 inh	HepG2 tox	TGFb inhibitor	IL1B secr inh	TDP1 cell CPT
Cc1ccccc1C1CCCN(C(=O)c2cc(COc3c(F)cccc3F)on2)C1 (stereo not given)	21µM*	-3%	-41%	?	6	23µM*
CCCn1c(CCC(=O)Nc2ccc(OCC)cc2)nc2cccnc21	?	1%	-32%	?	nt	?
CCC(C)(C)NC(=O)CN(C(=O)CCC(=O)Nc1nccs1)c1ccc(C)cc1	-15%	3%	-2%	20%	-14	-23%
Nc1ccc(CSc2ccccc2)cc1	-11%	nt	1%	10%	-22	-16%
O=C(CNc1ccc(Br)cc1)Nc1ccc(S(=O)(=O)N2CCCCC2)cc1	29µM*	nt	-23%	?	3	?
C=C(C)CNC(=S)Nc1sc2c(c1C(=O)OCC)CC(C)(C)OC2	16µM*	3%	-5%	-5%	20	23µM*
Cc1ccc(Cn2c(SCC(=O)Nc3cccc(C)n3)nc3c2c(=O)n(C)c(=O)n3C)cc1	nt	5%	nt	nt	nt	nt
O=c1c2ccccc2nnn1CSc1nnc(-c2cccs2)n1Cc1ccccc1	23µM*	4%	-31%	11%	?	29µM*
Cc1ccc(NC(=O)C(Cc2ccccc2)NS(=O)(=O)c2ccc3c(c2)CCC(=O)N3)cc1 (stereo not given)	-44%	1%	-12%	-35%	nt	2%
Cc1cccc([C@@H]2[C@@H]3C(=O)N(Cc4ccccc4)C(=O)[C@@H]3[C@]3(Cc4ccccc4)C(=O)N(c4cccc(F)c4)C(=O)N23)c1	-16%	-1%	-10%	3%	-8	-2%
N=c1c(S(=O)(=O)c2ccccc2)cc2c(=O)n3ccccc3nc2n1C1CCCC1	?	nt	-23%	14%	9	-2%
CCn1ccnc1CN(C)Cc1cn(-c2cccc(C)c2)nc1-c1cccc(F)c1	?	6%	-106%	?	-62*	16µM*
CC(=O)c1cccc(NC(=O)c2sc(Cl)nc2C)c1	-10%	nt	38%	17%	-54*	-2%
COc1ccc(C(NC(=O)C2CCN(CCCc3ccccc3)CC2)c2ccccn2)cc1 (stereo not given)	-5%	nt	-2%	-5%	-5	1%
CCOc1ccc2nc(NC(=O)CCn3cccc3)sc2c1	-2%	8%	-25%	-7%	-11	-9%
O=C(c1ccc([N+](=O)[O-])o1)N1CCc2ccccc21	12µM*	nt	-36%	-22%	?	10µM*
COc1cc(NC(=O)c2c(F)c(F)c(OC)c(F)c2F)ccc1NC(=O)c1cccs1	18µM*	3%	-10%	14%	0	21µM*
O=c1[nH]c(=O)n(-c2ccc(F)cc2)c2c1C(C(F)(F)F)(C(F)(F)F)N=C(c1ccc(F)cc1)N2	3.3µM*	4%	-47%	?	?	4.6µM*
CC(NNC(=O)c1ccccc1)c1ccccc1 (stereo not given)	-27%	-2%	nt	nt	nt	8%
Cc1ccc(Cl)cc1NC(=O)CN1C=NS(=O)(=O)c2ccccc21	-7%	0%	-24%	-10%	nt	-3%
